Screening results (PubChem)
MCF10A rerep: A quantitative high throughput screen for small molecules that induce DNA re-replication in MCF 10a normal breast cells | MCF 10A DNA re-replication, Hoechst nuclear intensity, 48 h | Potency, µM (series often up to 46.1 µM), for inactives: top-dose activity, positive = re-replication, hits mostly activators | 2.9% of 350,000 active; further: % of control where 0% means no effect; nearly all actives have a fitted effect of over 50% in size
KB-V1 cytotox: qHTS assay for MDR1-selective chemotherapeutics: Primary screen using the drug-selected MDR subline cells KB-V1. KB-V1 MDR cells viability, CellTiter-Glo, 72 h. Potency, µM (doses to about 46.1 µM), actives largely listed as cytotoxic. 3.4% of 400,000 active; further: on the % scale 0 is the no-effect control and ±100 the full control effect; nearly all actives have a fitted effect of over 60% in size
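Potencies derive from concentration-effect curves fitted to normalized luminescence (CellTiter-Glo) of KB-V1 cells treated for 72 h at 37 degrees C in phenol-red-free DMEM containing 10% FBS.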
KB-3-1 tox: qHTS assay for MDR1-selective chemotherapeutics: Primary screen using the parental adenocarcinoma cell KB-3-1; KB-3-1 viability, CellTiter-Glo ATP luminescence, 72 h; Potency, µM (highest dose often 46.1 µM), usual class: cytotoxic; 1.4% of 400,000 active; AID 1347075, 2019; further: on the % scale 0 is the no-effect control and ±100 the full control effect; nearly all actives have a fitted effect of over 60% in size
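Cells are dispensed, compounds pinned in, plates held at 37 °C for 72 h, then CellTiter-Glo is added and luminescence read after 10 minutes. Cell line: parental KB-3-1 in phenol-red-free DMEM, 10% FBS.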
ALOX12 inh: Primary qHTS assay for inhibitors of human arachidonate 12S-lipoxygenase (ALOX12): Round 2. Polyunsaturated fatty acid lipoxygenase ALOX12 (Homo sapiens), P18054. 1.1% of 580,000 active. Potency, µM (titrated, usually from 108 µM), for inactives: at the top dose activity change, negative = inhibition, actives largely listed as inhibitors. purified 12hLO, xylenol orange hydroperoxide absorbance; further: on the % scale 0 is the no-effect control and ±100 the full control effect
Target sequence (P18054 whole entry, looked up): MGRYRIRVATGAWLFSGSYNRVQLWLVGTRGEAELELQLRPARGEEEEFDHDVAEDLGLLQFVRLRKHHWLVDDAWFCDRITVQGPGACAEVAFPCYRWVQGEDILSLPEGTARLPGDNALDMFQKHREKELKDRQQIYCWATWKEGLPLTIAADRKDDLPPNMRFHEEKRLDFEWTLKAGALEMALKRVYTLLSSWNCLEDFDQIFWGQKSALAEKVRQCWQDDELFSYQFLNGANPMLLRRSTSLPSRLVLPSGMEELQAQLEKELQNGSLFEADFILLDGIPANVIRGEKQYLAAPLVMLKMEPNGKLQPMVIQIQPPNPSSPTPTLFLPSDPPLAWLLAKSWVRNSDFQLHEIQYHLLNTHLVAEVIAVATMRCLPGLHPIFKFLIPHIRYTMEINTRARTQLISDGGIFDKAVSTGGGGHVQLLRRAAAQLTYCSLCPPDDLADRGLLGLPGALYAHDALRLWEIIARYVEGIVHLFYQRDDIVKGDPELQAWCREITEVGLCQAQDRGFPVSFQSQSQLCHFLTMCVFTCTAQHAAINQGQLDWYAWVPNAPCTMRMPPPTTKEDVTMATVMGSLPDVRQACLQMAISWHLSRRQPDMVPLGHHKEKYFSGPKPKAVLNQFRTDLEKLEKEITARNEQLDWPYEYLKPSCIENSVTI
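Hydroperoxide product was detected by ferrous iron/xylenol orange as the 573 to 405 nm absorbance ratio. Arachidonic acid at 40 uM (final) was turned over for 30 min at room temperature by 150 nM human 12hLO, pH 7.0 Hepes buffer, after 15 min compound preincubation.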
SW480 rereplic: A quantitative high throughput screen for small molecules that induce DNA re-replication in SW480 colon adenocarcinoma cells; Potency, µM (doses to about 46.1 µM), without a hit: at the highest dose re-replication activation, hits mostly activators; 1.8% of 340,000 active; SW480 DNA re-replication, Hoechst DNA content imaging, 48 h; further: % of control where 0% means no effect; nearly all actives have a fitted effect of over 55% in size
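SW480 cells exposed to compounds for 48 hr at 37 C, 5% CO2, then Hoechst-stained 40 min. Nuclear DNA content imaged by fluorescence scanning (405 nm excitation, 500-530 nm emission); re-replication scored as increased high-intensity nuclei.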
PINK1 modulator: A Quantitative High throughput Screen to Identify Chemical Modulators of PINK1 Expression; Potency, µM (doses to about 76.6 µM), inactives show at the top dose activation (PINK1 increase), most hits filed as activators; 0.2% of 410,000 active; PINK1 immunofluorescence, high-content cytometry, 24 h; active means well fitted activation curve with a large enough effect; inconclusive means small, poorly fitted or top-dose-only effect; cell line not stated here; further: % of control where 0% means no effect; nearly all actives have a fitted effect of over 65% in size
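Compound titrations (5 concentrations, 24 h) on a stable cell line; DMSO and CCCP controls. Endpoint: fixed-cell PINK1 immunofluorescence with mitochondrial, cell and nuclear markers, scanned by microplate cytometer.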
Numbers without * were called inactive; [ ] = another dose, or the depositor's remark. Only some compounds are listed: those with a hit (about 5.8% of all), similar ones and a draw of the others. Unless noted, the call rests on the fitted dose curve; in most records, active means well fitted curve in the direction sought with a large enough effect; inconclusive means small, poorly fitted or top-dose-only effect, or another doubt; inactive means no such curve, though single readings can be large; an effect the other way counts as inactive or inconclusive. Potency means the concentration at half of the fitted maximal effect.

Screening CC(=O)NCc1ccc(-c2csc(Nc3cccc(C(F)(F)F)c3)n2)o1 returned ALOX12 inh 10µM*.
`CC(C)=NNC(=O)c1c(O)c2ccccc2[nH]c1=O` gave MCF10A rerep 9.2µM*, KB-V1 cytotox inactive, KB-3-1 tox inactive, ALOX12 inh 13%, SW480 rereplic 11% and PINK1 modulator 40µM*.
`O=C(NCC1CN(CC2CC2)CC12CN(c1ccccc1)C2)Nc1ccccc1` (stereo unspecified) gave ALOX12 inh 13%[176 µM].
For CSCC[C@H](NC(=O)C1CCN(S(=O)(=O)c2ccc(C)cc2C)CC1)c1nc2ccccc2[nH]1 the results were MCF10A rerep 3%, KB-V1 cytotox 23µM*, KB-3-1 tox inactive, ALOX12 inh -21%, SW480 rereplic 14% and PINK1 modulator 4%.
COc1cccc(/C=N/Nc2nc(Nc3ccc([N+](=O)[O-])cc3)nc(N3CCCC3)n2)c1O was read as MCF10A rerep 6%, KB-V1 cytotox inconclusive, KB-3-1 tox 16µM*, ALOX12 inh 7%, SW480 rereplic 5.8µM* and PINK1 modulator 2%.
For COc1nc(OC)nc(Oc2ccc(Cl)cc2[N+](=O)[O-])n1 the results were MCF10A rerep 2%, KB-V1 cytotox inactive, KB-3-1 tox inactive, ALOX12 inh 18%, SW480 rereplic -5% and PINK1 modulator 1%.
Screening CCOC(=O)N1CCC(n2c(SCC(=O)NCc3ccco3)nc3ccsc3c2=O)CC1 returned MCF10A rerep 21%, KB-V1 cytotox 2.1µM*, KB-3-1 tox inconclusive, SW480 rereplic -1% and PINK1 modulator 5%[38.3 µM].
For Cc1ccc(C23CC4CC(C2)CC(c2csc(NC(=O)c5ccccc5)n2)(C4)C3)cc1 the results were ALOX12 inh -6%.
Screening CCCCCc1c(-c2cccc(OC)c2)ncn1CCc1ccccc1OC returned KB-V1 cytotox 16µM*, KB-3-1 tox inconclusive, ALOX12 inh -66% and PINK1 modulator inconclusive.
For O=c1n(-c2ccc(Cl)cc2)nc2n1CCN(Cc1cccc3ccccc13)C2 the results were ALOX12 inh 11%[6.33 µM].
For COc1cccc(NS(=O)(=O)c2ccc(-c3cc(C)no3)s2)c1 the results were KB-V1 cytotox inactive, KB-3-1 tox inactive, ALOX12 inh inconclusive and PINK1 modulator 4%.
COc1cc(/C=C/c2nc(C#N)c(NCc3ccc(F)cc3)o2)cc(OC)c1OC was read as ALOX12 inh -9%.
CCOc1ccc(C(C)=O)cc1CN(C)CC(=O)Nc1ccc(Cl)c(Cl)c1 was read as ALOX12 inh -7%.
Cc1ccc(-c2csc3ncnc(Sc4nnc(C5CC5)o4)c23)cc1 was read as ALOX12 inh 43%.
`COc1ccccc1[C@@H]1C(c2cccc(Cl)c2)=NN(c2ccccc2)[C@H]1C(=O)N1CCOC1=O` gave MCF10A rerep inconclusive, KB-V1 cytotox inactive, KB-3-1 tox inconclusive, SW480 rereplic 2.6µM* and PINK1 modulator 0%.
Screening CC(C)CN1C(=O)C2(CC(=O)Nc3[nH]ncc32)c2ccccc21 (stereo unspecified) returned ALOX12 inh 7%.
Screening COc1cc(CNn2c(C)n[nH]c2=S)cc(Cl)c1OCc1ccccc1 returned MCF10A rerep -32%, KB-V1 cytotox inactive, KB-3-1 tox inactive, ALOX12 inh 20µM* and SW480 rereplic 14%.
